Activity calls are given as the source filed them. Unless noted, how the calls were made is not given here.
What was measured:
[1] = tested on: Wnt5a (protein binding on small-molecule microarray); experiment: Wnt5a binders on small-molecule microarray, primary screen, biophysical, 635/667 nm fluorescence (AID 1142); conditions: 635 nm fluorescence, higher = more signal;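 further: fluorescence read at 667 nm with signal to noise per printed feature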
[2] = cell viability in Huh7 cells, primary screen, cytotoxicity control for HCV replication inhibitor project, CellTiter-Glo luminescence, basal, 48 h (AID 1143); conditions: Huh7 HCV replicon, higher = more signal, called active from +8 up or from −8 down;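 further: Huh7 hepatoma cells carrying a hepatitis C replication reporter with no stimulus; test concentration not given here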
[3] = P. aeruginosa biofilm formation inhibitors, primary screen, PAO1 strain, BacTiter-Glo luminescence, LB-PBS (AID 1144); conditions: 12 h, higher = more signal
[4] = CREB reporter modulators without forskolin, primary screen, cell-based, PC12, CRE-LacZ reporter, unstimulated (AID 1145); conditions: no forskolin, luminescence, 4.5 h, higher = more signal, called active from +8 up or from −8 down
[5] = CREB reporter modulators under forskolin, primary screen, cell-based, PC12, CRE-LacZ reporter, forskolin-stimulated (AID 1146); conditions: luminescence, 4.5 h, higher = more signal, called active from +8 up or from −8 down;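 further: PC12 cells with 6xCRE LacZ reporter stimulated by forskolin 10 µM; beta-galactosidase reporter signal reflecting CREB driven transcription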
[6] = target: Streptavidin (Streptomyces avidinii) (UniProt P22629); experiment: streptavidin binders on small-molecule microarray, primary screen, artefact control for SMM compound annotation, biophysical, 635/667 nm fluorescence (AID 1147); conditions: streptavidin binding, higher = more signal;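 further: signal reflects streptavidin binding to arrayed compounds as a control protein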
[7] = small-molecule binders of probe aInhba, primary screen, biochemical, small-molecule microarray, 635/667 nm fluorescence (AID 1148); conditions: higher = more signal;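 further: score merges 667nm spot fluorescence with signal-to-noise for antibody binding to printed compounds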
[8] = target: Torsin-1A (Homo sapiens) (UniProt O14656); experiment: torsin A binders from cell lysate, primary screen, small-molecule microarray, wild-type, 635/667 nm (AID 1149); conditions: COS7 hTOR1A-WT lysate, 635 nm fluorescence, higher = more signal
[9] = target: Torsin-1A (Homo sapiens) (UniProt O14656); experiment: small-molecule binders of mutant TOR1A in lysate, primary screen, cell lysate, small-molecule microarray, COS7 lysate, 635/667 nm fluorescence (AID 1150); conditions: COS7 hTOR1A mutant lysate, 635 nm fluorescence, higher = more signal;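 further: score pools 667 nm emission and signal to noise measuring lysate protein binding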
[10] = tested on: Sonic hedgehog protein (Shh); experiment: small-molecule binders of Shh protein, primary screen, biochemical, small-molecule microarray, 635/667 nm fluorescence (AID 1151); conditions: small-molecule microarray binding, 635 nm fluorescence; higher = more signal;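 further: Shh protein binding to compounds spotted on small-molecule microarray slides; score combines spot fluorescence intensity with signal-to-noise across triplicate slides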
[11] = E. coli DRC41 culture turbidity changes, primary screen, E. coli filamentation inducer project, strain DRC41, OD650, 48 h (AID 1152);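 further: E. coli MC1000 strain DRC41 lacking acrAB efflux pump and sulA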; conditions: E. coli DRC41 (acrAB sulA), higher = more signal, called active from +8 up or from −8 down
[12] = small-molecule binders of probe aLefty1, primary screen, biochemical, small-molecule microarray, 635/667 nm fluorescence (AID 1153); conditions: higher = more signal;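 further: score merges spot fluorescence with signal-to-noise ratio from the scanned slide images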
[13] = PSAC antagonists in infected red cells, primary screen, cell-based, P. falciparum Indochina, OD700, 1 h (AID 1154); conditions: P. falciparum Indochina infected RBC osmotic lysis, higher = more signal, called active from +8 up or from −8 down
[14] = PSAC antagonists in infected red cells, primary screen, cell-based, P. falciparum Indochina, OD700, 2 h (AID 1155);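 further: lysis reports solute entry through the parasite surface anion channel PSAC; channel blockers reduce lysis of infected cells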; conditions: P. falciparum Indochina infected erythrocytes, osmotic lysis OD700; higher = more signal, called active from +8 up or from −8 down
[15] = osmotic lysis modulators in infected erythrocytes, primary screen, PSAC antagonist project, cell-based, P. falciparum Indochina, OD700, 3 h (AID 1156); conditions: higher = more signal, called active from +8 up or from −8 down
[16] = PSAC antagonists in infected red cells, primary screen, cell-based, P. falciparum Indochina, OD700, 18 h (AID 1157); conditions: P. falciparum Indochina infected erythrocytes, osmotic lysis OD700, 18 h; higher = more signal, called active from +8 up or from −8 down
[17] = modulators of S6 phosphorylation in cells, primary screen, cell-based, A549, cytoblot, luminescence, serum-stimulated (AID 1158); conditions: A549 phospho-S6 cytoblot, 5 h, higher = more signal;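 further: serum-stimulated A549 lung adenocarcinoma cells; signal is phosphorylated S6 detected by cytoblot immunostaining with HRP secondary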
[18] = target: NADPH oxidase 2 (Homo sapiens) (UniProt P04839); experiment: NOX2-dependent H2O2 signal modulators, primary screen, NOX inhibitor project, cell-based, HEK293-NOX2, PMA-stimulated, Amplex Red fluorescence (AID 1159); conditions: 45 min, higher = more signal, called active from +8 up or from −8 down; further: test concentration not given here
[19] = target: NADPH oxidase 4 (Homo sapiens) (UniProt Q9NPH5); experiment: NOX4-dependent H2O2 signal modulators, primary screen, NOX inhibitor project, cell-based, HEK293-NOX4, tetracycline-induced, Amplex Red fluorescence (AID 1160); conditions: 45 min, higher = more signal, called active from +8 up or from −8 down
[20] = target: NADPH oxidase 5 (Homo sapiens) (UniProt Q96PH1); experiment: NOX5-dependent H2O2 signal modulators, primary screen, NOX inhibitor project, cell-based, HEK293-NOX5, Amplex Red fluorescence (AID 1161); conditions: HEK293-NOX5, ionomycin, 45 min, higher = more signal
Sequence of NADPH oxidase 5 (Homo sapiens) (Q96PH1 whole entry, looked up): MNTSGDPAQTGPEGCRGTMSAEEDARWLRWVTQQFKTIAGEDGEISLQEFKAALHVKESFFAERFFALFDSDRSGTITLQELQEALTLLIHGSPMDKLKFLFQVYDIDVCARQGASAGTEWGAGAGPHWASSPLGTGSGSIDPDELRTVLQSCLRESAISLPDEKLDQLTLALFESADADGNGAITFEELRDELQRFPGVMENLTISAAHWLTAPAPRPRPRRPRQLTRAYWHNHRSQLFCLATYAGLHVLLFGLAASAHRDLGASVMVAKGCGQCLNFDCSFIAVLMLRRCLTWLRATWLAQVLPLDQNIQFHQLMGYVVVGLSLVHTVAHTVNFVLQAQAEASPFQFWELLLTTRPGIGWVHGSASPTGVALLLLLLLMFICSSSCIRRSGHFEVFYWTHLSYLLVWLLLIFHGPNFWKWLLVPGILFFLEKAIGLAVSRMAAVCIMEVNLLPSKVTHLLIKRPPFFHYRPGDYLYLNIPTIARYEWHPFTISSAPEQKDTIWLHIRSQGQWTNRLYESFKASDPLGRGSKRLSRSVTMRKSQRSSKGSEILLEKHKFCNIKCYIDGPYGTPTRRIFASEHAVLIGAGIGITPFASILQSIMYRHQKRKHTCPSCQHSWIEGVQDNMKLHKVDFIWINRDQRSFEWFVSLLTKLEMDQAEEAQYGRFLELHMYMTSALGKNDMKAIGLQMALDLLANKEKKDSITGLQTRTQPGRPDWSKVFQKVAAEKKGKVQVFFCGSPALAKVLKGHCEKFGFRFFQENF

Sequence of Streptavidin (Streptomyces avidinii) (P22629 whole entry, looked up): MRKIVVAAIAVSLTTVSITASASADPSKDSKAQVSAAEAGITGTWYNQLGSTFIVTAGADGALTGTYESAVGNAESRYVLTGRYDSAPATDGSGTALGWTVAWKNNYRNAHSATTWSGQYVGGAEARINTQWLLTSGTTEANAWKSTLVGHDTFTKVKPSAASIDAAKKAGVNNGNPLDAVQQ
Sequence of Torsin-1A (Homo sapiens) (O14656 whole entry, looked up): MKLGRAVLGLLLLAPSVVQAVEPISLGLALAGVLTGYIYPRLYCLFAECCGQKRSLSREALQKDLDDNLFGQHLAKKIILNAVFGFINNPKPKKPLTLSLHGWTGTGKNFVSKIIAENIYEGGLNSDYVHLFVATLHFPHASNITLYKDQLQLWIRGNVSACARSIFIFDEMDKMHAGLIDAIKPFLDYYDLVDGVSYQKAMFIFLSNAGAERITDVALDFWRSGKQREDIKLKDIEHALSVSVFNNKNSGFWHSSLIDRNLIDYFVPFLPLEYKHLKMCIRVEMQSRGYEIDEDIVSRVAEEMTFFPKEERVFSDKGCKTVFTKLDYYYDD
Sequence of NADPH oxidase 2 (Homo sapiens) (P04839 whole entry, looked up): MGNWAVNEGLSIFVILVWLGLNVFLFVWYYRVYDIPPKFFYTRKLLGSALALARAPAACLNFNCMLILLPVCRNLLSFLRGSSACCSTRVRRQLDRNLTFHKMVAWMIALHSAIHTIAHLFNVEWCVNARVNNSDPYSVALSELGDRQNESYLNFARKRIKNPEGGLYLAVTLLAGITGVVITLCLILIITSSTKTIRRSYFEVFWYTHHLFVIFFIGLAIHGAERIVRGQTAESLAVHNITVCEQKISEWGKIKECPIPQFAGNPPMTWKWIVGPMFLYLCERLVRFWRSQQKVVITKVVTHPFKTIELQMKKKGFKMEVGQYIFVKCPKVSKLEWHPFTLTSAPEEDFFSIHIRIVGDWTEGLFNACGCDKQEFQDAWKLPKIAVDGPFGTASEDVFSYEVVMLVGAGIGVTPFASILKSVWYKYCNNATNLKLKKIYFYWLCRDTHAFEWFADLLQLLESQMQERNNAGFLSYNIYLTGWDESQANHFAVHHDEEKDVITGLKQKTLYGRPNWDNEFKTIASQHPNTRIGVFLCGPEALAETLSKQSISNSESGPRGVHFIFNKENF
Sequence of NADPH oxidase 4 (Homo sapiens) (Q9NPH5 whole entry, looked up): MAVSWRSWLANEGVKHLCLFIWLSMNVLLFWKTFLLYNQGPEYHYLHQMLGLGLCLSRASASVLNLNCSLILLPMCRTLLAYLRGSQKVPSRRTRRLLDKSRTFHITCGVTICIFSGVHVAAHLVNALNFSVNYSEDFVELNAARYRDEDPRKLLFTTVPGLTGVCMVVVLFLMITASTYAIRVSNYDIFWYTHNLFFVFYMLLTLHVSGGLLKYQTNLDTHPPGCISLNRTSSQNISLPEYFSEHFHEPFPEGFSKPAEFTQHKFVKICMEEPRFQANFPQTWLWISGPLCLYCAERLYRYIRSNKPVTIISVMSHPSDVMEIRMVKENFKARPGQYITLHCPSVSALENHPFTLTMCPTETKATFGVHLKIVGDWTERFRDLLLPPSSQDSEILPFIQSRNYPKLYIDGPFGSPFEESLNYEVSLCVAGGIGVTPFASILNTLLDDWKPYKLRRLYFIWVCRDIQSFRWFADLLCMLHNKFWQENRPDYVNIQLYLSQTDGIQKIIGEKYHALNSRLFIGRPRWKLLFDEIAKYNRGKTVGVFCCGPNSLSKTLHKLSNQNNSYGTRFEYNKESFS

SMILES | composite z-score [1] | z-score [2] | z-score [3] | z-score [4] | z-score [5] | composite z-score [6] | composite z-score [7] | composite z-score [8] | composite z-score [9] | composite z-score [10] | z-score [11] | composite z-score [12] | z-score [13] | z-score [14] | z-score [15] | z-score [16] | z-score [17] | z-score [18] | z-score [19] | z-score [20]
CN(C)CCCC[C@@H]1NC(=O)[C@H]2C[C@@H](C(=O)O)[C@@H](c3ccc(O)cc3)N2C1=O | 0.938 | -2.41 (inactive) | 0.294 (inactive) | 0.419 (inactive) | -0.457 (inactive) | 3.44 | 1.98 | 2.77 | 3.27 | 2.17 | 2.2 (inactive) | 2.57 | 3.21 (inactive) | 0.73 (inactive) | -2.43 (inactive) | -0.849 (inactive) | 0.651 | 0.485 (inactive) | -1.06 (inactive) | 1.4
COC(=O)[C@@]1(Cc2ccc(F)cc2)[C@H]2c3cc(C(=O)N4CCCC4)n(Cc4cc(F)cc5c4OCOC5)c3C[C@H]2CN1C(=O)c1ccccc1 | 0.547 | -3.39 (inactive) | 0.403 (inactive) | -0.372 (inactive) | 0.755 (inactive) | 1.57 | 0.328 | -0.659 | -0.212 | 0.229 | -2.25 (inactive) | 0.617 | 3.29 (inactive) | 0.273 (inactive) | 3.36 (inactive) | 0.886 (inactive) | 0.0568 | -0.332 (inactive) | 0.115 (inactive) | 0.853
CO[C@H]1O[C@H](CO)[C@@H](OC(=O)Nc2ccccc2)[C@H](OC(=O)Nc2ccccc2)[C@H]1OC(=O)Nc1ccccc1 | 0.664 | -4.39 (inactive) | -1.41 (inactive) | 1.04 (inactive) | -2.64 (inactive) | 0.0545 | 0.0343 | -0.196 | 1.07 | 0.78 | 0.492 (inactive) | 0.264 | 4.11 (inactive) | 1.04 (inactive) | 0.406 (inactive) | 0.912 (inactive) | 0.22 | -7.66 (inactive) | -1.15 (inactive) | -2.32
COc1ccc(C(=O)Nc2ccc3c(c2)[C@@]2(O[C@H](CCO)[C@@H]([Si](C)(C)c4ccc(OC)cc4)[C@@H]2C)C(=O)N3Cc2ccccc2)cc1 | 0.0753 | -8.09 (active) | -0.0986 (inactive) | 5.6 (inactive) | -0.352 (inactive) | 0.0576 | 0.288 | -0.193 | 0.46 | 1.93 | -0.134 (inactive) | 0.778 | 3.2 (inactive) | 0.98 (inactive) | 0.768 (inactive) | -0.188 (inactive) | 0.721 | -4.96 (inactive) | -1.62 (inactive) | 0.371
COCCOC(=O)N1C(=O)[C@@]2(c3ccccc31)[C@H](c1ccc(O)cc1)N1[C@H](c3ccccc3)[C@H](c3ccccc3)OC(=O)[C@H]1[C@@H]2C(=O)N1CCCCCCC1 | 1.08 | -2.61 (inactive) | -1.17 (inactive) | 0.0816 (inactive) | -0.0911 (inactive) | 3.03 | 2.08 | 1.32 | 2.13 | 1.96 | -0.59 (inactive) | 2.86 | -0.0501 (inactive) | 0.619 (inactive) | -0.363 (inactive) | 0.14 (inactive) | -0.43 | 0.54 (inactive) | 0.898 (inactive) | 1.32
